# Measured values from PubChem BioAssay (NCI).
# About 83,000 compounds went through this panel and 20% of them were active in at least one assay; those are over-represented in the sample as a whole.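 A percent growth of 40 corresponds to 60% growth inhibition; 0 means no net growth; -100 means all cells died. Active threshold: below 10.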 Active and inactive are the calls of the source.
# Test system: SNB-75 CNS
# Test: NCI-60 one-dose screen, 48 h (100 = growth as untreated, 0 = no growth, -100 = all killed)
# Settings: 10 µM unless noted
row,SMILES,growth
1,NC1=NC(=O)NC1(c1ccccc1)c1ccccc1,89.9% (inactive)
2,N#C/C(C(=O)c1ccccc1)=C1/C(=O)Nc2ccccc21,66.9% (inactive)
3,CN(Cc1cccc(C(F)(F)F)c1)C(=O)[C@@H](CC(=O)N1CCC(N2CCCCC2)CC1)N1C(=O)[C@@H](N2C(=O)OC[C@@H]2c2ccccc2)[C@H]1/C=C/c1ccccc1,81.3% (inactive)
4,CCOc1ccc(S(=O)(=O)Nc2ccc3c(c2)N(S(=O)(=O)CC)CCC3)cc1,64.8% (inactive)
5,CCOC(=O)C(=Cc1ccccc1[N+](=O)[O-])C(=O)OCC,-7.8% (active)
6,COc1cc(/C=C/C(=O)/C=C/c2ccc(-n3ccnc3C)cc2)ccc1O,76.4% (inactive)
7,CCOC(=O)CC(c1ccccc1)C(C#N)c1ccccc1 (stereo unspecified),82.1% (inactive)
8,Cc1ccc(C2=C/C(=C/c3ccc(Br)cc3)C(=O)N2CCc2ccc(S(N)(=O)=O)cc2)cc1,60.9% (inactive)
9,Cc1ccc(NC(=O)N[C@@H](Cc2cc(F)cc(F)c2)C(=O)N[C@@H]2C(=O)N3CCC[C@H]3C(=O)N3CCCC[C@H]3C(=O)N[C@@H](C)C(=O)N3C[C@H](C)C[C@H]3C(=O)O[C@H]2C)cc1,10.7% (inactive)
10,C=C(C)[C@@H]1CC[C@]2(C)[C@H](CC[C@@H]3[C@@H]([C@@](C)(O)CCC=C(C)C)CC[C@]32C)[C@@]1(C)CCC(=O)O,-37.5% [100 µM] (active)
11,C=CCCCCCCCCC(=O)OC(C)C,103% (inactive)
12,O=C1Nc2ccccc2/C1=C/C(=O)c1ccc(N2CCCCC2)cc1,91.4% (inactive)
13,O=C(N=c1n(-c2ccccc2)nc2n1CCN2C1=NCCN1C(=O)c1ccc(Cl)cc1)c1ccc(Cl)cc1,68.8% (inactive)
14,CC1=CC[C@@H]2C(C)(C)[C@@H](O)CC[C@@]2(C)[C@@H]1COc1ccc2ccc(=O)oc2c1,62.1% (inactive)
15,CSc1nc2sc3cc(Cl)c(Cl)cc3n2c(=N)c1C#N,69.2% (inactive)
16,COc1ccc(C(=O)CCC(=O)O)cc1,99.9% (inactive)
17,O=C(CCNCc1ccccc1)c1ccccc1,109% (inactive)
18,NC(=O)CC1C=CCC1 (stereo unspecified),84.3% (inactive)
19,CCNc1cc2c(cc1Br)-c1ccccc1C2=O,78.1% (inactive)

row,SMILES,growth
1,O=C(O)c1cn(C2CC2)c2cc(N3CCN(Cc4c(O)ccc5ccccc45)CC3)c(F)cc2c1=O,-20.8% (active)
2,CCOC(=O)COc1ccc2c(c1)O/C(=C\c1ccc(O)cc1)C2=O,87.7% (inactive)
3,Nc1cc(NN=C(c2ccc(O)cc2)c2ccc(O)cc2)c([N+](=O)[O-])cc1[N+](=O)[O-],78.2% (inactive)
4,CCCCCCNC(=O)Nc1ncnc2c1ncn2-c1ccccc1,72.7% (inactive)
5,C[C@]12CCc3c(ccc4cc(O)ccc34)[C@@H]1CC[C@H]2O,89.2% (inactive)
6,Nc1nc(Nc2ccccc2)c2ncn(Cc3ccc4c(c3)OCO4)c2n1,29.4% (inactive)
7,COc1ccc(OC)c(NC=O)c1,100% (inactive)
8,Fc1cc2[nH]ncc2c2c3c(c(-c4cn[nH]c4)nc12)CCCC3,3.38% (active)
9,CCN(CC)CCCCCCNc1cccc2cc(Br)cnc12,92.2% (inactive)
10,O=C(CSc1nc2ccc([N+](=O)[O-])cc2[nH]1)Nc1cccc(Cl)c1,23.9% (inactive)
11,CCN(CC)CCCOc1ccc2c(c1)O/C(=C\c1cccc(OC)c1)C2=O,71.8% (inactive)
12,CC1(C)C(=O)/C(=C\c2ccco2)C[C@]2(C)[C@H]3CC=C4[C@@H]5C[C@](C)(C(=O)O)CC[C@]5(C)CC[C@@]4(C)[C@]3(C)CC[C@@H]12,-82.5% [100 µM] (active)
13,C=C(C)[C@@H]1CC[C@]2(C(=O)NCCCCCCN(CCCN)CCCN)CC[C@]3(C)[C@H](CC[C@@H]4[C@@]5(C)CC[C@H](OCCCN)C(C)(C)[C@@H]5CC[C@]43C)[C@@H]12,84.5% [100 µM] (inactive)
14,C=C(C)[C@@H]1CC[C@]2(COC(=O)c3ccccc3C(=O)O)CC[C@]3(C)[C@H](CC[C@@H]4[C@@]5(C)CC[C@H](OC(=O)c6ccccc6C(=O)O)C(C)(C)[C@@H]5CC[C@]43C)[C@@H]12,-20.7% [100 µM] (active)
15,COc1ccc2c(c1)c(-c1noc(-c3cn(C)c4ncc(F)cc34)n1)cn2C,94.9% (inactive)
16,c1ccc(-c2nnc(-c3c[nH]c4ncccc34)s2)cc1,59.6% (inactive)
17,O=C1COCCN1c1ccc(NCc2cn(Cc3ccc(F)cc3)c3ccccc23)cc1,65.3% (inactive)
18,CC(=O)Nc1ccc2nc3ccc(NC(C)=O)cc3[n+](-c3ccccc3)c2c1,82.2% (inactive)
19,CCCCNC(=O)NS(=O)(=O)Cc1ccccc1,95.3% (inactive)

# Test system: SNB-19 CNS
# Test: as above
# Settings: 10 µM unless noted
row,SMILES,growth
1,NC1=NC(=O)NC1(c1ccccc1)c1ccccc1,98.9% (inactive)
2,N#C/C(C(=O)c1ccccc1)=C1/C(=O)Nc2ccccc21,98.8% (inactive)
3,CN(Cc1cccc(C(F)(F)F)c1)C(=O)[C@@H](CC(=O)N1CCC(N2CCCCC2)CC1)N1C(=O)[C@@H](N2C(=O)OC[C@@H]2c2ccccc2)[C@H]1/C=C/c1ccccc1,81% (inactive)
4,CCOc1ccc(S(=O)(=O)Nc2ccc3c(c2)N(S(=O)(=O)CC)CCC3)cc1,80.4% (inactive)
5,CCOC(=O)C(=Cc1ccccc1[N+](=O)[O-])C(=O)OCC,59.6% (inactive)
6,COc1cc(/C=C/C(=O)/C=C/c2ccc(-n3ccnc3C)cc2)ccc1O,79.3% (inactive)
7,CCOC(=O)CC(c1ccccc1)C(C#N)c1ccccc1 (stereo unspecified),111% (inactive)
8,Cc1ccc(C2=C/C(=C/c3ccc(Br)cc3)C(=O)N2CCc2ccc(S(N)(=O)=O)cc2)cc1,89.7% (inactive)
9,Cc1ccc(NC(=O)N[C@@H](Cc2cc(F)cc(F)c2)C(=O)N[C@@H]2C(=O)N3CCC[C@H]3C(=O)N3CCCC[C@H]3C(=O)N[C@@H](C)C(=O)N3C[C@H](C)C[C@H]3C(=O)O[C@H]2C)cc1,22% (inactive)
10,C=C(C)[C@@H]1CC[C@]2(C)[C@H](CC[C@@H]3[C@@H]([C@@](C)(O)CCC=C(C)C)CC[C@]32C)[C@@]1(C)CCC(=O)O,-32.8% [100 µM] (active)
11,C=CCCCCCCCCC(=O)OC(C)C,105% (inactive)
12,O=C1Nc2ccccc2/C1=C/C(=O)c1ccc(N2CCCCC2)cc1,86.5% (inactive)
13,O=C(N=c1n(-c2ccccc2)nc2n1CCN2C1=NCCN1C(=O)c1ccc(Cl)cc1)c1ccc(Cl)cc1,85.8% (inactive)
14,CC1=CC[C@@H]2C(C)(C)[C@@H](O)CC[C@@]2(C)[C@@H]1COc1ccc2ccc(=O)oc2c1,81.2% (inactive)
15,CSc1nc2sc3cc(Cl)c(Cl)cc3n2c(=N)c1C#N,100% (inactive)
16,COc1ccc(C(=O)CCC(=O)O)cc1,104% (inactive)
17,O=C(CCNCc1ccccc1)c1ccccc1,114% (inactive)
18,NC(=O)CC1C=CCC1 (stereo unspecified),104% (inactive)
19,CCNc1cc2c(cc1Br)-c1ccccc1C2=O,96% (inactive)

row,SMILES,growth
1,O=C(O)c1cn(C2CC2)c2cc(N3CCN(Cc4c(O)ccc5ccccc45)CC3)c(F)cc2c1=O,83.1% (inactive)
2,CCOC(=O)COc1ccc2c(c1)O/C(=C\c1ccc(O)cc1)C2=O,102% (inactive)
3,Nc1cc(NN=C(c2ccc(O)cc2)c2ccc(O)cc2)c([N+](=O)[O-])cc1[N+](=O)[O-],-22.6% (active)
4,CCCCCCNC(=O)Nc1ncnc2c1ncn2-c1ccccc1,94.2% (inactive)
5,C[C@]12CCc3c(ccc4cc(O)ccc34)[C@@H]1CC[C@H]2O,87.2% (inactive)
6,Nc1nc(Nc2ccccc2)c2ncn(Cc3ccc4c(c3)OCO4)c2n1,54.4% (inactive)
7,COc1ccc(OC)c(NC=O)c1,106% (inactive)
8,Fc1cc2[nH]ncc2c2c3c(c(-c4cn[nH]c4)nc12)CCCC3,8.75% (active)
9,CCN(CC)CCCCCCNc1cccc2cc(Br)cnc12,107% (inactive)
10,O=C(CSc1nc2ccc([N+](=O)[O-])cc2[nH]1)Nc1cccc(Cl)c1,17.6% (inactive)
11,CCN(CC)CCCOc1ccc2c(c1)O/C(=C\c1cccc(OC)c1)C2=O,92.6% (inactive)
12,CC1(C)C(=O)/C(=C\c2ccco2)C[C@]2(C)[C@H]3CC=C4[C@@H]5C[C@](C)(C(=O)O)CC[C@]5(C)CC[C@@]4(C)[C@]3(C)CC[C@@H]12,-91.7% [100 µM] (active)
13,C=C(C)[C@@H]1CC[C@]2(C(=O)NCCCCCCN(CCCN)CCCN)CC[C@]3(C)[C@H](CC[C@@H]4[C@@]5(C)CC[C@H](OCCCN)C(C)(C)[C@@H]5CC[C@]43C)[C@@H]12,80.8% [100 µM] (inactive)
14,C=C(C)[C@@H]1CC[C@]2(COC(=O)c3ccccc3C(=O)O)CC[C@]3(C)[C@H](CC[C@@H]4[C@@]5(C)CC[C@H](OC(=O)c6ccccc6C(=O)O)C(C)(C)[C@@H]5CC[C@]43C)[C@@H]12,4.01% [100 µM] (active)
15,COc1ccc2c(c1)c(-c1noc(-c3cn(C)c4ncc(F)cc34)n1)cn2C,76.2% (inactive)
16,c1ccc(-c2nnc(-c3c[nH]c4ncccc34)s2)cc1,91.7% (inactive)
17,O=C1COCCN1c1ccc(NCc2cn(Cc3ccc(F)cc3)c3ccccc23)cc1,92.2% (inactive)
18,CC(=O)Nc1ccc2nc3ccc(NC(C)=O)cc3[n+](-c3ccccc3)c2c1,94.2% (inactive)
19,CCCCNC(=O)NS(=O)(=O)Cc1ccccc1,114% (inactive)
